Shown are actives, neighbours in structure and some others; about 2.8% of the full set was active somewhere.
HIF act – HIF pathway transcriptional activation. U2OS HRE-luciferase reporter, luminescence; normalized: DMSO 0%, desferrioxamine 100%. activation, % at 7.5 µM (by protocol). 300,000 compounds, 0.32% hits;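 active means mean activation of at least 10% of the iron chelator positive control signal, with at least half of replicates also reaching 10%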
PolyA inhibitor – yeast polyadenylation inhibition; S. cerevisiae SKY197-pL101 polyadenylation reporter, beta-gal luminescence; efflux-impaired pdr1/pdr3 knockout yeast; score 100 = 6 SD above DMSO; activity score, % at 12 µM; 300,000 compounds, 0.02% hits;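 active means lowest replicate activity score at least 50, where 100 means six control SD above control mean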;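 further: yeast exposed to compound for 9 h at 30 °C; higher score means more reporter readthrough which indicates perturbed polyadenylation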
Platelet DG rel – modulates dense granule release in human platelets; human platelet-rich plasma, SFLLRN dense granule ATP release, luminescence; inhibition, %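 (compounds screened at 7.5 µM in platelet-rich plasma)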; 300,000 compounds, 0.22% hits; AID 1663;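 active means mean replicate score, as percent of positive control, at or above 50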
AHR activator – activates the human aryl hydrocarbon receptor; P35869; AHR-responsive luciferase reporter cells, luminescence; activation, % at 5 µM; 320,000 compounds, 2.5% hits; AID 2796; in the data active means activation above about 47%;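 further: 0% = vehicle wells and 100% = reference agonist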
Target sequence (P35869 whole entry, looked up): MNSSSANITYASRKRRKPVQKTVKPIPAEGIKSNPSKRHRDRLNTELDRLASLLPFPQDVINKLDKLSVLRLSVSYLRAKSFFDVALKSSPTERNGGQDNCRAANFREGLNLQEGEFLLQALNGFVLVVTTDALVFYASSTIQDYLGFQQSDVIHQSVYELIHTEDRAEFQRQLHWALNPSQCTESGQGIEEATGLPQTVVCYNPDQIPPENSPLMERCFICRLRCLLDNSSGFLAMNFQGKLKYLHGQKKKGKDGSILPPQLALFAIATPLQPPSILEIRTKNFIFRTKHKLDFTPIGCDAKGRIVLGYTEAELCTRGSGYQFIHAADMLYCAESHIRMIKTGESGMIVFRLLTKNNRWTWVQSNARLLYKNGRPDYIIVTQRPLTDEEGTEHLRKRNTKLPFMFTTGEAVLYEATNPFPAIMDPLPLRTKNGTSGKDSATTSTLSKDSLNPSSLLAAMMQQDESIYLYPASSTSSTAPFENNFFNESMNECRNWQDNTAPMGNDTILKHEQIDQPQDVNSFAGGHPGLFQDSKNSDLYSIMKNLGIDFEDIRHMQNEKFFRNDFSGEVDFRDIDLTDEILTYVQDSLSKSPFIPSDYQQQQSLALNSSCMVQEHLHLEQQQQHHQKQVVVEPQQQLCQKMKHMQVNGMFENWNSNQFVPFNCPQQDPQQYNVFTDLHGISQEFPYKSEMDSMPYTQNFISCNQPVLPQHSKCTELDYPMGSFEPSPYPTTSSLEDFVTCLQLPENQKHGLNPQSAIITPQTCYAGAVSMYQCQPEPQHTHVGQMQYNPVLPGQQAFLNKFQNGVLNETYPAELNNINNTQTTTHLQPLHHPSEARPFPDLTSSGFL
pCIP destab – lowers stability of the mouse p/CIP coactivator protein; F442A p/CIP-EGFP cells, EGFP fluorescence, 16 h; 290,000 compounds, 0.01% hits; AID 1984; decrease of EGFP signal, % at 10 µM; Q05BA5;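 active means EGFP signal decrease of at least 30% at 10 µM or well 3 SD below plate mean, unless failing retest; inactive means the rest, including hits failing retest or dose response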
An asterisk follows results filed as active; nt = not tested or not shown.

SMILES	HIF act	PolyA inhibitor	Platelet DG rel	AHR activator	pCIP destab
O=C(N/N=C/c1ccc(O)c(O)c1O)/C(=C/c1ccc([N+](=O)[O-])cc1)NC(=O)c1ccccc1	10*	9	3	26	4
Clc1ccc(-c2csc(N3CCc4ccccc4C3)n2)cc1	0	-3	11	52*	1
CCOC(=O)N1CCN(C(=O)C(NC(=O)c2ccc(C(C)(C)C)cc2)C(C)C)CC1 (centres undefined)	nt	nt	nt	0	nt
O=C(CN(Cc1ccc(F)cc1)C(=O)CCC(=O)Nc1nccs1)NCC1CCCO1 (centres undefined)	31*	19	3	2	-8
CC(C)CN1CN(Cc2ccccc2)CNC1=S	0	-1	2	0	6
CSc1nnc(-c2ccc(NC(=O)CCc3ccccc3)cc2)n1C	0	8	2	-1	5
CCN(Cc1cc2cc(C)ccc2[nH]c1=O)C(=O)c1cccc([N+](=O)[O-])c1	0	-13	2	13	-4
c1ccc2c(c1)ccc1nnc(SCc3ccc4c(c3)OCO4)n12	1	-6	26	65*	-2
CCCN(CCC)C(=O)c1cc(-c2ccc3c(c2)OCO3)nc2ccccc12	-1	-27	3	66*	-4
COc1ccc(C(=O)Nc2ccc3ccccc3c2)cc1	0	-5	39	-8	-5
Cc1cccc(OCCOCCSc2ncccn2)c1	0	8	-14	62*	-4
S=C1NC2=C(CCCC2=C2SCCS2)C(c2ccccc2)N1 (centres undefined)	69*	7	-2	16	14
COc1ccc(/C=N/N=C(\N)c2nonc2N)cc1	-3	0	68*	nt	14
Cc1ccc(C2(c3ccccc3)NC(=O)N(CC(=O)N(C)C3CCS(=O)(=O)C3)C2=O)cc1C (centres undefined)	nt	nt	nt	0	nt
Brc1cccc(-c2nc(-c3ccncc3)no2)c1	3	-12	7	52*	6
C=CCNc1nc(-c2sc(NC(C)=O)nc2C)cs1	0	5	-12	7	-3
Cc1cc(C(=O)N/N=C/c2cc(Br)ccc2OC(=O)c2ccccc2Cl)n[nH]1	0	1	2	65*	11
N#C/C(=C/c1cn(CC(=O)O)c2ccccc12)C(=O)NCc1ccccc1	0	-8	4	7	75*
COc1ccc(-c2noc(CN(C)C(=O)Nc3ccccc3)n2)cc1	0	2	-6	3	-8
CNC(=O)C1CC(=O)N(c2ccc(OCC(=O)N3CCCC3)cc2)C1 (centres undefined)	29*	-1	-6	10	7
COc1ccccc1/C=C(/CC(=O)NCc1ccc2c(c1)OCO2)c1nc2ccccc2s1	0	-17	9	81*	10
O=C(CSCc1nc2ccccc2[nH]1)Nc1ccc2ccccc2c1	0	15	-8	60*	12
Cc1ccc(C)c2c(N)c3c(nc12)CCCCC3 (tested in a mixture with another compound)	1	3	-6	47*	5
O=C(O)/C=C/c1cn(Cc2ccccc2)nc1-c1ccc(Cl)cc1	-1	12	-1	11	-9
O=C(Nc1cc(F)cc(F)c1)c1ccc(NCCc2ccccc2)c([N+](=O)[O-])c1	-20	1	1	57*	-17
SMILES	HIF act	PolyA inhibitor	Platelet DG rel	AHR activator	pCIP destab
Nc1ccc(-c2nnnn2-c2ccc(N)cc2)cc1	1	4	3	1	5
CCCCCOc1ccc(Br)cc1/C(C)=N/NC1=NCCN1	1	7	1	62*	-4
COc1ccc(N(CC(=O)Nc2ccc3c(c2)OCO3)S(=O)(=O)c2ccc(F)cc2)cc1	1	-6	0	67*	-19
O=C(C[C@@H]1C/C=C\CC[C@H](Cc2ccc(F)cc2)C(=O)OC[C@@H]2CCCN2C1=O)NCCO	nt	nt	nt	0	nt
CCOc1ccc(CCNC(=O)COC(=O)Cn2nc(C)c([N+](=O)[O-])c2C)cc1OCC	13*	-7	13	0	nt
Cc1ccc(S(=O)(=O)NCC(=O)OCC(=O)N(CCC#N)c2ccccc2)cc1	nt	nt	nt	2	nt
CCCn1c(N)c(C(=O)CSc2nnc(C3CC3)n2C2CC2)c(=O)[nH]c1=O	nt	nt	nt	1	nt
O=C1C(=O)c2c(C(=O)c3ccccc3)coc2-c2ccccc21	3	-75	-1	52*	-11
COc1ccc2nc(NC(=O)Nc3cccc4ccccc34)sc2c1	0	-23	-9	64*	-11
Cc1ccc(S(=O)(=O)Cc2ccc(C(=O)N3CCN(c4ccccn4)CC3)o2)cc1	nt	12	7	17	12
CC(=O)Nc1ccc(-c2cn3cc(C)ccc3n2)cc1	0	23	9	-5	8
Cc1sc2nc(CSc3ccc([N+](=O)[O-])cc3)[nH]c(=O)c2c1C	0	-16	6	47*	-5
COc1cc(-c2c(-c3ccsc3)sc3ccccc23)cc(OC)c1OC	nt	nt	nt	0	nt
CC(OC(=O)/C=C/c1ccc2ccccc2n1)C(=O)Nc1ccc(S(N)(=O)=O)cc1 (centres undefined)	2	12	-6	9	nt
c1cncc(-c2noc(-c3cccc4ccccc34)n2)c1	1	-26	-1	59*	0
C#Cc1ccc([C@H]2C=C(C(=O)OCC=C)O[C@@H](OCc3ccc(CO)cc3)C2)cc1	0	-6	-1	11	nt
Cc1cccc(NCc2nc3ccccc3n2Cc2ccccc2)c1	1	-42	-2	8	-14
COc1ccc(C(=O)Nc2ccnn2C2CCN(C(=O)c3cccnc3)CC2)cc1	-1	-6	21	1	-14
Cc1nc2ccccc2c(=O)n1NC(=O)c1ccco1	nt	nt	nt	1	8
Cc1ccc(NCC(=O)N=Nc2c(O)n(C)c3ccccc23)cc1	2	1	6	49*	-2
COc1ccc(OC)c(N/C(N)=N/c2nc(C)cc(C)n2)c1	-14	28	2	66*	4
CC(C)c1onc(C(=O)NC(C)c2ccccc2)c1[N+](=O)[O-] (centres undefined)	0	-15	1	-1	15
COc1cccc(CNC(=O)N2CCN(S(=O)(=O)c3ccc(C)cc3)CC2)c1	0	8	5	1	-8
O=C(CSc1ccc(C(F)(F)F)cc1[N+](=O)[O-])Nc1ccccc1	1	-8	21	48*	-14
COc1cc([N+](=O)[O-])c(OC)cc1SCc1n[nH]c(=S)n1-c1ccc(F)cc1	1	7	12	-1	-5
COc1ccc(Cc2nnc(NC(C)=O)s2)cc1	0	10	-2	1	-8
O=C(CC1SC(N2CCCC2)=NC1=O)Nc1ccc(C(=O)Nc2ncccc2O)cc1 (centres undefined)	20*	3	27	5	nt
Brc1ccccc1-c1nc(-c2ccccc2)no1	-2	-11	16	50*	-6
O=C(NNC(=S)NC(=O)c1sc2ccccc2c1Cl)c1ccc(Cl)cc1	0	0	-3	110*	4
CC(C)(CO)Nc1nc(Nc2ccccc2)nc(Nc2ccccc2)n1	0	-9	0	5	1
